From PubChem BioAssay
Marburg entry inh: qHTS for inhibitors of binding or entry into cells for Marburg Virus | actives 1.8% (n = 300,000) | AID 540276, 2011 | Potency, µM (series often up to 37.8 µM), inactives show at the top dose activity change, negative = inhibition, actives largely listed as inhibitors | Marburg virus pseudotyped entry inhibition, cell reporter; calls by dose curve; tested in HEK293 cells; further: potency means the concentration at half of the fitted maximal effect
HCMV inh: qHTS Assay for inhibitors of the human cytomegalovirus (HCMV); actives 4.5% (n = 410,000); activity change, negative = inhibition, % at 57.5 µM; HFF cells, HCMV-luciferase reporter, 72 h; hits give low values; in the data active means activity change below about -60%; inconclusive means no clear call, values can overlap the other calls; inactive means above about -39%
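Screen run at 2 compound doses on HFFs infected with reporter HCMV, MOI 1 PFU/cell. Luciferase activity from cell lysates at 72 h post infection gave inhibition relative to buffer-only and Salinomycin wells.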
LASV entry inh: qHTS for Inhibitors of binding or entry into cells for Lassa Virus. Lassa virus pseudotype entry inhibition, cell reporter. Potency, µM (titrated, usually from 37.9 µM), for inactives: top-dose activity change, negative = inhibition, most hits filed as inhibitors. actives 1.2% (n = 300,000); calls by dose curve; tested in HEK293 cells; further: potency means the concentration at half of the fitted maximal effect; nearly all actives have a fitted effect of over 50% in size
FMDV inh: High Throughput Screening for Foot and Mouth Disease Virus Antivirals | actives 1.2% (n = 410,000) | FMDV antiviral cell-based qHTS | Potency, µM (highest dose often 57.9 µM), for the others: at the top dose activity change, negative = inhibition, most hits filed as inhibitors; calls by dose curve; tested in HEK293T cells; further: read-out not given here; potency means the concentration at half of the fitted maximal effect; nearly all actives have a fitted effect of over 45% in size
The depositor's hits bear a star; ? = inconclusive; . = no result given; ! = repeats disagree; [ ] = another dose, or the depositor's remark. In the library only some 6.2% were active in any assay of this set; here they are far more common. On the % scale 0 is the no-effect control and ±100 the full control effect.

SMILES	Marburg entry inh	HCMV inh	LASV entry inh	FMDV inh
Cc1cc(C(=O)NNC(=O)Nc2ccc(Cl)cc2)no1	-15%[46.1 µM]	86	-9%	0%
C=CCNC(=S)/N=c1/ccccn1C	4%	-98*	1%	-9%
Nc1nonc1-n1nnc(C(=O)N/N=C/c2ccc3c(c2)OCO3)c1-c1ccccc1	19%[46.1 µM]	-70*	.	5%
CC1CCCC(NC(=O)NC(=O)CCl)C1C (stereo unspecified)	-8%	-29	0%	20µM*
CC1=NOC(=O)/C1=C/c1ccc(N(C)C)cc1	5%	39	-5%	-7%
CC(C)N(C(=S)Nc1cc(S(=O)(=O)N2CCOCC2)ccc1Cl)c1ccccc1	?	-9	0%	-2%
Cc1ccc(C(=O)N/C(=C\c2ccc(Cl)cc2)C(=O)NC2CCCCC2)cc1	.	-98*	-9%[46.1 µM]	3%
O=C(Nc1ccc(S(=O)(=O)N2CCCc3ccccc32)cc1)C1CCCO1 (stereo unspecified)	-3%	24	-17%	?
O=[N+]([O-])c1cnn(-c2nc(-c3ccco3)cc(C(F)(F)F)n2)c1	-2%	-97*	?	-5%
Cc1ccc(N2CC(c3nnc(Cc4ccc(F)cc4Cl)o3)CC2=O)cc1 (stereo unspecified)	0%[46.1 µM]	5	15%[46.1 µM]	-20%
O=S(=O)(c1ccc(F)cc1)c1snnc1-c1ccccc1	?	-88*	?	?
Cc1ccc(C(=S)N2CCN(Cc3ccccc3)CC2)cc1	5%[46.1 µM]	-30	?	-27%
O=C(CCl)N1CCN(S(=O)(=O)c2ccc3c(c2)CCC3)CC1	.	-80*	.	20µM*
O=C(Nc1ccccc1)c1ccc(Br)c(S(=O)(=O)N2CCCCC2)c1	.	0	?	14µM*
CC(C)CN1CCNC(=O)C1CC(=O)NCCc1cnn(-c2ccccc2)c1 (stereo unspecified)	9%[46.1 µM]	-2	10%	-5%
CC1CN(C(=O)CCC(=O)Nc2cc(F)ccc2F)c2ccccc2S1 (stereo unspecified)	.	-78*	-3%[46.1 µM]	-10%
Cc1cccc(C(C)C)c1NC(=O)COC(=O)c1cccc(S(=O)(=O)N2CCc3ccccc3C2)c1	0%	-79*	?	-10%
O=C(NCC1Cc2cccc(-c3nccs3)c2O1)c1ccnc(Cl)c1 (stereo unspecified)	.	.	.	10%
Clc1ccc(C(Cn2ccnc2)OCc2c(Cl)cccc2Cl)c(Cl)c1 (stereo unspecified)	.	-64*	.	?
Cc1nc2ccn(Cc3ccco3)c(=O)c2cc1C(=O)NCc1ccccc1F	.	-64*	?	-21%
COc1ccc(OC)c(NC(=O)c2nc(SCc3ccc(F)cc3)ncc2Cl)c1	3%[46.1 µM]	29	0%[46.1 µM]	-7%
CC1(C(=O)Nc2ccc3nc[nH]c3c2)CCN1C(=O)Cc1ccc(-c2ccccc2)cc1 (stereo unspecified)	.	?	.	32µM*
CCN(CC)Cc1c(NC(=O)c2ccc(OC)cc2)sc2c1CCCC2	.	-90*	?	29%
Cc1cc2nnc(SCC(=O)Nc3ccc(F)c(Cl)c3)n2c2ccccc12	-4%[46.1 µM]	0	28%[46.1 µM]	14%
CCOC(=O)c1ccccc1NC(=O)CN1CCC(n2nnc3cc(C(F)(F)F)ccc32)CC1	-2%[46.1 µM]	-13	2%	?
SMILES	Marburg entry inh	HCMV inh	LASV entry inh	FMDV inh
O=S(=O)(c1cccc2c(Cl)cccc12)N1CCCNCC1	8.9µM*!	.	-9%	0%
CCOc1ccc2oc(=O)cc(CN3CCN(Cc4ccc(F)cc4)CC3)c2c1	?	-12	25%[46.1 µM]	-28%
Cc1ccc(Cl)cc1-n1ncc2c(N3CCC(C)CC3)ncnc21	.	-20	0%[46.1 µM]	?
CCOP(=S)(OCC)N1CCOCCOCCN(P(=S)(OCC)OCC)CCOCCOCC1	10µM*	17	?	-14%
COC(=O)c1ccc(C)c(NC(=O)c2c(-c3ccccc3)noc2C)c1	-22%	-9	-8%	.
Clc1ccc(CNc2ncnc3[nH]ncc23)cc1Cl	4µM*	-34	7.1µM*	-21%
CCOC(=O)c1scc(-c2ccc(C)cc2)c1S(=O)(=O)Nc1cccc(CC)c1	.	-12	1%[46.1 µM]	9%
C/C(=N\NC(=O)COc1ccc(C(C)(C)C)cc1)c1ccccc1	-4%[46.1 µM]	7	-5%	4%
O=C(c1cnn(-c2cccc(F)c2)c1-n1cccc1)N1CCN(c2ccccc2F)CC1	.	0	-4%[46.1 µM]	0%
COc1ncc2nc(CCc3ccccc3)c(=O)n(C3CC3)c2n1	.	.	.	11%
CC(=O)c1cc(C)c(OC(=O)c2ccccc2)c(C)c1	-8%	-4	?	?
COc1ccc(-c2c[n+](CC(=O)OC3CC(C)CCC3C(C)C)c3n2CCC3)cc1 (stereo unspecified)	.	-100*	.	13µM*
O/N=C/c1cn(-c2ccccc2)nc1-c1cccnc1	0.79µM*	-14	4%	-14%
CCOc1cc(-c2nccc3cc(OC)c(OC)cc23)cc(OCC)c1OCC	13µM*	-27	?	?
O=C(Cc1c[nH]c2ccccc12)N1CCC(n2c(C3CCCO3)nc3cc(C(F)(F)F)ccc32)CC1 (stereo unspecified)	.	.	.	-6%
COc1cc2ncnc(NCc3ccc(Cl)cc3)c2cc1OC	.	-78*	.	0%
Cc1ccc(NC(=S)NCCSc2ccc(Cl)cc2)c(C)c1	-29%	-84*	0%	-16%
c1cnc(N2CCN(c3nc4ccccc4n4cnnc34)CC2)nc1	6%	-7	4%	9%
CCOC(=O)c1cc(-c2ccc(C)cc2)n(CC(=O)Nc2ccc(OC)cc2OC)c1C	?	-30	.	0%
CN(C)S(=O)(=O)c1ccc(C(=O)Nc2nc(-c3cc4ccccc4o3)cs2)cc1	?	-69*	?	?
COc1ccc(NC(=O)/C(Cl)=C(/Cl)S(=O)(=O)Cc2ccccc2)cn1	?	-105*	22µM*	20µM*
COc1ccc(-c2cc(=O)oc3c(C)c(O)ccc23)cc1	.	-72*	.	-23%
COc1ccccc1C1CN(Cc2cccc3nccnc23)Cc2ccccc2O1 (stereo unspecified)	.	.	.	-8%
CC(C)=CCCC(C)=CCN1C(=O)[C@@]2(CC(C)=CC[C@@H](C)O2)c2c(Br)cccc21	0%[14.2 µM]	.	.	.
CN(C)S(=O)(=O)c1ccc2c(c1)nnn2CCNC(=O)Nc1ccc(Cl)cc1	.	-7	4%[46.1 µM]	-6%
SMILES	Marburg entry inh	HCMV inh	LASV entry inh	FMDV inh
Cc1c(NS(=O)(=O)c2ccccc2)ccc([N+](=O)[O-])c1Cl	?	-65*	?	7%
CCCCOc1ccc(-c2cc(C(=O)NNC(=S)NCC)c3ccccc3n2)cc1	1.5µM*	-93*	?	?
COc1ccc(-n2c(C)c3c(C)nnc(C)c3c2C)cc1OC	.	-60*	.	-1%
Cc1cccc(NC(=O)c2ccc(N3C(=O)C4C5C=CC(C6CC56)C4C3=O)cc2)c1 (stereo unspecified)	.	36	.	25µM*
COc1ccc(C(=O)N/N=C/C(Br)=C/c2ccccc2)cc1	-2%	-65*	6%	-6%
CCOc1ccccc1N1CC(O)=C(c2nc3ccccc3s2)C1=N	5.8µM*	-8	?	.
CC1CCC(C(C)C)C(OC(=O)COC(=O)c2ccccc2N)C1 (stereo unspecified)	-4%	-16	?	?
Cc1c(CC(=O)NCCCC(=O)O)c(=O)oc2cc3c(cc12)CCC(C)(C)O3	?	-86*	?	6.3µM*
CC1(c2ccc3noc(-c4ccc(F)cc4)c3c2)OCCO1	0%	-40	-13%	?
O=C1COc2ccc(C(=O)CSc3nc4ccccc4c(=O)n3-c3ccc(Cl)c(Cl)c3)cc2N1	?	-81*	-13%	18%
CCOc1ccc(-c2cc(C(=O)N3CCC(C)CC3)c3ccccc3n2)cc1	16%	27	30%	21%
